The nature of experiment [1]: Quantitative High-Throughput drug screen in 47 multiple myeloma cell lines against the NCATS MIPE library collection: Karpas620_DSMZ cell viability assay (AID 1918959). Note: nearly all actives have a fitted effect of over 30% in size. The essentials:
(§1)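 Viability readout: CellTiter-Glo luminescence following 5 min room-temperature incubation with reagent. Prior exposure: 48 h, 37C, humidified 5% CO2, 500 cells per well.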

A short description of experiment [2]: Quantitative High-Throughput drug screen in 47 multiple myeloma cell lines against the NCATS MIPE library collection: KHM11_PLB cell viability assay (AID 1918962). Note: nearly all actives have a fitted effect of over 35% in size. The essentials:
as §1

Experiment [3] in a line: Quantitative High-Throughput drug screen in 47 multiple myeloma cell lines against the NCATS MIPE library collection: JIM3_ECACC cell viability assay (AID 1918963; note: nearly all actives have a fitted effect of over 35% in size). The method in brief: as §1
Experiment [4] in a line: Quantitative High-Throughput drug screen in 47 multiple myeloma cell lines against the NCATS MIPE library collection: INA6_PLB cell viability assay (AID 1918965; note: nearly all actives have a fitted effect of over 55% in size). The method in brief:
(§2)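 Approved and investigational drugs from MIPE 4.0 were added by pin tool to 500 cells per well. After 48 hours at 37C, ATP-based CellTiter-Glo luminescence indicated remaining viability.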

The nature of experiment [5]: Quantitative High-Throughput drug screen in 47 multiple myeloma cell lines against the NCATS MIPE library collection: JJN3_DSMZ cell viability assay (AID 1918966; note: nearly all actives have a fitted effect of over 50% in size). The method in brief:
(§3)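 Myeloma cell lines, 500 cells per well, exposed to MIPE 4.0 library compounds for 48 h at 37C, 5% CO2. Viability from ATP by CellTiter-Glo luminescence; normalised to DMSO (100%) and media-only (0%) wells.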

Experiment [6] is described as follows: Quantitative High-Throughput drug screen in 47 multiple myeloma cell lines against the NCATS MIPE library collection: H1112_PLB cell viability assay (AID 1918967; note: nearly all actives have a fitted effect of over 30% in size). The method in brief: as §3
Experiment [7] is described as follows: Quantitative High-Throughput drug screen in 47 multiple myeloma cell lines against the NCATS MIPE library collection: Karpas25_ECACC cell viability assay (AID 1918968; note: nearly all actives have a fitted effect of over 35% in size). The method in brief: as §3
Experiment [8] is described as follows: Quantitative High-Throughput drug screen in 47 multiple myeloma cell lines against the NCATS MIPE library collection: KMS27_JCRB cell viability assay (AID 1918970). Note: nearly all actives have a fitted effect of over 30% in size. The essentials:
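Viability inhibition screen, 48 h compound exposure, luminescent ATP read-out.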

The nature of experiment [9]: Quantitative High-Throughput drug screen in 47 multiple myeloma cell lines against the NCATS MIPE library collection: KMS12PE_JCRB cell viability assay (AID 1918972). Note: nearly all actives have a fitted effect of over 30% in size. The method in brief:
as §2

Experiment [10] is described as follows: Quantitative High-Throughput drug screen in 47 multiple myeloma cell lines against the NCATS MIPE library collection: KMS20_JCRB cell viability assay (AID 1918973). Note: nearly all actives have a fitted effect of over 45% in size. The method in brief:
as §3

Experiment [11] can be described thus: Quantitative High-Throughput drug screen in 47 multiple myeloma cell lines against the NCATS MIPE library collection: KMS26_JCRB cell viability assay (AID 1918975). Note: nearly all actives have a fitted effect of over 45% in size. The method in brief:
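Luminescent ATP measurement with CellTiter-Glo gives viability, scaled between DMSO-only wells (100%) and media-only wells (0%). Cells, 500 per well, faced library compounds for 48 hours at 37C.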

Experiment [12] can be described thus: Quantitative High-Throughput drug screen in 47 multiple myeloma cell lines against the NCATS MIPE library collection: OCIMY1_PLB cell viability assay (AID 1918979). Note: nearly all actives have a fitted effect of over 35% in size. The method in brief:
(§4)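 MIPE 4.0 approved/investigational drugs; 500 cells/well; 48 h 37 °C humidified 5% CO2; CTG luminescence readout; DMSO = 100%, media = 0% viability.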

Experiment [13] in a line: Quantitative High-Throughput drug screen in 47 multiple myeloma cell lines against the NCATS MIPE library collection: MM1S_ATCC cell viability assay (AID 1918980). Note: nearly all actives have a fitted effect of over 45% in size. The essentials: as §4
Experiment [14] can be described thus: Quantitative High-Throughput drug screen in 47 multiple myeloma cell lines against the NCATS MIPE library collection: MM1R_ATCC cell viability assay (AID 1918981). Note: nearly all actives have a fitted effect of over 35% in size. The essentials:
as §4

Experiment [15] can be described thus: Quantitative High-Throughput drug screen in 47 multiple myeloma cell lines against the NCATS MIPE library collection: LP1_DSMZ cell viability assay (AID 1918982). Note: nearly all actives have a fitted effect of over 35% in size. The method in brief: as §4
Experiment [16] can be described thus: Quantitative High-Throughput drug screen in 47 multiple myeloma cell lines against the NCATS MIPE library collection: KMM1_JCRB cell viability assay (AID 1918960). Note: nearly all actives have a fitted effect of over 30% in size. The essentials:
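ATP readout (CellTiter-Glo), 48 h drug incubation, 37 °C/5% CO2, 500 cells per well; normalisation to DMSO (100%) and media-only (0%) controls.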

Experiment [17] can be described thus: Quantitative High-Throughput drug screen in 47 multiple myeloma cell lines against the NCATS MIPE library collection: Karpas417_ECACC cell viability assay (AID 1918961). The note with it: Karpas417 myeloma viability, CellTiter-Glo ATP luminescence, 48 h; viability (% of DMSO): at 45.8 µM (top of the series). The essentials:
as §2

A short description of experiment [18]: Quantitative High-Throughput drug screen in 47 multiple myeloma cell lines against the NCATS MIPE library collection: KMS21BM_JCRB cell viability assay (AID 1918974). The method in brief: as §3
Experiment [19] can be described thus: Quantitative High-Throughput drug screen in 47 multiple myeloma cell lines against the NCATS MIPE library collection: MMM1_PLB cell viability assay (AID 1918976). Note: nearly all actives have a fitted effect of over 35% in size. To be noted: MMM1 myeloma cells viability, CellTiter-Glo, 48 h. The method in brief:
as §4
(In general: ATP-based viability assays read luminescence as a measure of living cells.)

The nature of experiment [20]: Quantitative High-Throughput drug screen in 47 multiple myeloma cell lines against the NCATS MIPE library collection: MOLP8_DSMZ cell viability assay (AID 1918977). Note: nearly all actives have a fitted effect of over 45% in size. The essentials:
as §4

Results filed as inconclusive are left out. Calls of active or inactive are those of the source. Calls come from the whole dose curve; as a rule, active = well fitted curve in the direction sought with a large enough effect; inconclusive = small, poorly fitted or top-dose-only effect, or another doubt; inactive = no such curve, though single readings can be large; an effect the other way counts as inactive or inconclusive.
Potency is the fitted concentration of half-maximal effect.

In the case of `C[C@@H]1O[C@@H](O[C@H]2C[C@@H](O)[C@]3(CO)[C@H]4[C@H](O)C[C@]5(C)[C@@H](C6=CC(=O)OC6)CC[C@]5(O)[C@@H]4CC[C@]3(O)C2)[C@H](O)[C@H](O)[C@H]1O`, the Potency is 37.2 nM (active) in experiment [1]; 37.2 nM (active) in experiment [2]; 41.8 nM (active) in experiment [3]; 23.5 nM (active) in experiment [4]; 105 nM (active) in experiment [5]; 83.3 nM (active) in experiment [6]. The Potency was 37.2 nM (active) in experiment [7]; 18.7 nM (active) in experiment [8]; 10.5 nM (active) in [9]; 23.5 nM (active) in experiment [10]; 105 nM (active) in experiment [11]; 20.9 nM (active) in [12]. The Potency is 59 nM (active) in [13], 52.6 nM (active) in experiment [14] and 16.6 nM (active) in experiment [15].
As for `CN(C)CCc1ccc(O)cc1`, the Potency result in experiment [1], in experiment [16], in experiment [17], in experiment [3], in [6] and in experiment [8] was “inactive” throughout. The Potency entry in experiment [9], in [18], in experiment [11], in experiment [20], in [12] and in experiment [13] was “inactive” in each case. Moreover, the Potency result in experiment [14] and in experiment [15] was “inactive” each time. For the same compound, the Potency in experiment [19] was 1660 nM (active).
On to `CC(C)CC(N(C)C)C1(c2ccc(Cl)cc2)CCC1` (stereo not given), for which the Potency result in [1], in experiment [16], in [2], in [3], in [5] and in experiment [8] was “inactive” in each case. Further, the Potency result in [9], in [11], in [20], in experiment [12] and in experiment [15] was “inactive” each time. Further, the Potency in experiment [6] and in experiment [13] was 5260 nM (active) each time.
As to `Cn1c(CCCC(=O)O)nc2cc(N(CCCl)CCCl)ccc21`, the Potency entry in [1], in [16], in experiment [3], in experiment [8] and in experiment [9] was “inactive” each time. The Potency was 18700 nM (active) in experiment [4]; 5900 nM (active) in experiment [11]; 10500 nM (active) in experiment [19]; 3320 nM (active) in [20]; 23500 nM (active) in [13]; 18700 nM (active) in experiment [14].
Take `C=C(C)[C@H]1Cc2c(ccc3c2O[C@@H]2COc4cc(OC)c(OC)cc4[C@@H]2C3=O)O1`: the Potency in [1] is 296 nM (active); in experiment [16] it was 235 nM (active); in experiment [3], 935 nM (active); in experiment [4], 118 nM (active); in [5] it was 7430 nM (active); in experiment [6], 132 nM (active). Moreover, the Potency in experiment [7] is 46.9 nM (active); in experiment [8] it was 296 nM (active); in experiment [10], 332 nM (active); in [18] it was 209 nM (active); in [19], 166 nM (active); in experiment [13], 1320 nM (active). For the same compound, the figures for the Potency in experiment [14] and in experiment [15] were 526 nM (active) and 264 nM (active), respectively.
`O=P1(NCCCl)OCCCN1CCCl` (stereo not given): the Potency in experiment [3] is 20900 nM (active); in experiment [18] it was 7430 nM (active). The Potency result in experiment [11] and in experiment [20] was “inactive” in each case.
With `COC[C@@H](NC(C)=O)C(=O)NCc1ccccc1`, the Potency result in experiment [1], in [16], in [3], in experiment [5], in experiment [6] and in experiment [8] was “inactive” throughout. Also, the Potency entry in experiment [10], in experiment [20], in experiment [12], in experiment [14] and in experiment [15] was “inactive” throughout.
With `Cc1cccc(C)c1NC(=O)CN1CCCC1=O`, the Potency entry in [1], in [16], in experiment [2], in experiment [3], in [4] and in experiment [6] was “inactive” in each case. Further, the Potency result in [7], in experiment [8], in [9], in [11], in experiment [12] and in [14] was “inactive” in each case. Moreover, in experiment [15], the Potency entry was “inactive”. For the same compound, the Potency in experiment [13] was 235 nM (active).
`N[C@@H](Cc1ccc(N(CCCl)CCCl)cc1)C(=O)O`: the Potency in experiment [1] was 10500 nM (active); in experiment [16], 13200 nM (active); in experiment [17] it was 2960 nM (active); in experiment [2] it was 20900 nM (active); in [3], 16600 nM (active); in experiment [4], 1320 nM (active). Besides, the Potency in experiment [5] was 11800 nM (active); in [6], 6620 nM (active); in experiment [7], 13200 nM (active); in [8], 3720 nM (active); in [9], 16600 nM (active); in [11], 23500 nM (active). The Potency in experiment [19] is 4690 nM (active); in experiment [20], 5900 nM (active); in experiment [12], 16600 nM (active); in experiment [13], 13200 nM (active); in experiment [14], 2640 nM (active); in experiment [15] it was 16600 nM (active).

Values taken from PubChem BioAssay (NCATS).
